Compound activity as filed in PubChem BioAssay.
KDM4E inh: inhibitors of human JMJD2E histone demethylase; JMJD2E catalytic domain, FDH-coupled NADH fluorescence (FDH is formaldehyde dehydrogenase); AID 2147; hit rate 1.6% among 230,000; Potency, µM (titrated, usually from 57.1 µM), most hits filed as inhibitors; active means well fitted inhibition curve with a large enough effect, not every such curve was filed as active; inconclusive means small, poorly fitted or top-dose-only effect, or another doubt; inactive means no such curve, though single readings can be large or run the other way; further: nearly all actives have a fitted effect of over 50% in size
Target sequence (B2RXH2 1-337 limits assumed): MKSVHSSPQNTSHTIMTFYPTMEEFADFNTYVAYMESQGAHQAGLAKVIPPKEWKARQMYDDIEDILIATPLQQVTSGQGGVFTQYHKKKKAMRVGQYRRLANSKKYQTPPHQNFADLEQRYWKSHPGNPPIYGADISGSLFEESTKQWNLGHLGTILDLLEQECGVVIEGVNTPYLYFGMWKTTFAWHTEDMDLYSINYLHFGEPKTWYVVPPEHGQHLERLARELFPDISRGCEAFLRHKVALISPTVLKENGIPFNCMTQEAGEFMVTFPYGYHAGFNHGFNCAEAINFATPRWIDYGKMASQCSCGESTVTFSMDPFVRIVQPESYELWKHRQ
Sfp inh: inhibitors of Bacillus subtilis Sfp phosphopantetheinyl transferase; hit rate 3.5% among 310,000; Potency, µM, usual class: inhibitors; Q9F4F7; Biochemical Sfp PPTase activity, qHTS;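 further: the enzyme is Sfp with the accession as filed and its product quenches rhodamine fluorescence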
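Fluorescence-quenching assay: 15 nM Sfp-PPTase preincubated 15 min at room temperature with compound, then 5 uM rhodamine-CoA and 12.5 uM BHQ-2-labelled YbbR peptide added. Fluorescence (ex 525/em 598 nm) read at start and after 30 min; difference gives rate.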
Tau fluor cs: counter-screen for tau fibril formation inhibitors. tau K18 P301L Alexa594 fluorescence, heparin fibrillization. AID 1463. Potency, µM (doses to about 57.7 µM). hit rate 0.93% among 280,000; further: nearly all actives have a fitted effect of over 55% in size
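Human K18 P301L tau (15 uM unlabeled plus 0.24 uM Alexa 594-labeled, final) in 100 mM sodium acetate pH 7 was mixed with compound and 20 uM heparin and incubated 6 hr at 37 C.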
FBPA coupling cs: coupling enzyme interference in Giardia aldolase counter-screen. coupling enzyme system counterscreen, AmpLite Red fluorescence. activity change, negative = inhibition, % at 58.2 µM, hits read low. hit rate 0.67% among 290,000. AID 2472; in the data active means activity change below about -30%
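Counterscreen of the coupled detection system alone, without aldolase: glyceraldehyde-3-phosphate coupling enzymes plus AmpLite Red readout. Compounds at 57.5 uM final, 10 min RT preincubation, 20 min RT reaction, fluorescence 525/598 nm.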
Tau FP inhib: blocks human tau fibril formation measured by polarization. P10636. K18 P301L tau heparin fibrillization, Alexa594 FP, 6 h. Potency, µM (highest dose often 57.7 µM), hits mostly inhibitors. hit rate 0.39% among 280,000; further: nearly all actives have a fitted effect of over 55% in size
Target sequence (P10636 561-689 P618L limits assumed): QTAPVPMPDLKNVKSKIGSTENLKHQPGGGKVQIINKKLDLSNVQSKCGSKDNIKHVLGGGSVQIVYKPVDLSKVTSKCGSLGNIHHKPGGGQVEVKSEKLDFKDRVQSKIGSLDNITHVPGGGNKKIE
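Quantitative HTS format: compounds meet 15 uM recombinant K18 P301L tau and Alexa 594-tau tracer in 100 mM sodium acetate pH 7; 20 uM heparin triggers fibrillization at 37 C over 6 hr; FP gives the signal.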
Tau ThT inhib: blocks human tau fibril formation measured by thioflavin T. Potency, µM (doses to about 57.4 µM), hits mostly inhibitors. recombinant tau K18 P301L (four-repeat tau fragment), heparin-induced fibrillization, ThT fluorescence. hit rate 2.1% among 270,000. P10636; further: nearly all actives have a fitted effect of over 55% in size
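Tau K18 P301L fragment (15 uM unlabeled plus 0.24 uM Alexa 594-labeled) in 100 mM sodium acetate pH 7 with compound, fibrillization induced by 20 uM heparin for 6 hr at 37 C. Thioflavin T (30 uM) added, fluorescence read after 1 hr (ex 450, em 510 nm).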
Numbers stand for hits; n = inactive; u = inconclusive; x = no result shown; ! = not confirmed by another sample; [ ] = another dose, or the depositor's remark. Sampled rows, rich in hits. Any-hit rate of the full collection: about 5.3%. Unless noted, the call rests on the fitted dose curve; in most records, active means well fitted curve in the direction sought with a large enough effect; inconclusive means small, poorly fitted or top-dose-only effect, or another doubt; inactive means no such curve, though single readings can be large; an effect the other way counts as inactive or inconclusive.

SMILES	KDM4E inh	Sfp inh	Tau fluor cs	FBPA coupling cs	Tau FP inhib	Tau ThT inhib
COc1cccc(Cn2c(=O)c(-c3cccs3)nc3cnc(N(C)C)nc32)c1	x	n	x	n	x	x
COC1C=CC23c4cc5c(cc4CN(CC2O)C3C1)OCO5 (stereo unspecified)	n	n	n	n	n	n
Cc1ccc(CCNC(=O)C2CCCN(S(=O)(=O)c3ccc4c(c3)oc(=O)n4C)C2)cc1 (stereo unspecified)	x	x	n	x	n	n
O=C(Nc1cccc(-c2csc(Nc3ccccc3)n2)c1)c1ccccc1	n	n	13µM[quencher]	n	n	u
COc1ccc2c(c1)-c1c(ssc1=S)C(C)(C)N2	n	u	16µM[quencher]	n	n	14µM
C[C@@H]1C(=O)N(S(=O)(=O)c2ccc([N+](=O)[O-])cc2)[C@H]1c1ccccc1	x	n	x	n	x	x
COc1ccc(NC(=O)c2cc3cccc(OC)c3oc2=Nc2ccc(C(=O)O)cc2)cc1OC	u	n	u	n	u	14µM
COC(=O)c1c(-c2cccs2)csc1NC(=O)c1ccc(Cl)cc1	x	x	n	x	u	13µM
CS(=O)(=O)c1cccc(C(=O)Nc2ccc(-c3nc4ccccc4[nH]3)cc2)c1	x	n	x	n	x	x
COc1ccc(-c2nnc3n2N=C(c2cc(OC)ccc2OC)CS3)c(OC)c1	x	n	x	n	x	x
COc1ccc(-n2c(-c3ccc(Cl)cc3)c[nH]c2=S)cc1	x	56µM	x	n	x	x
Cc1ccc(-c2nc3ccc([N+](=O)[O-])cc3[nH]2)cc1	n	n	u	-30.8	n	u
CSCC[C@H](NC(=O)[C@H](Cc1ccccc1)NC(=O)[C@H](Cc1cnc[nH]1)NC(=O)CNC(=O)[C@@H](NC(=O)[C@H](C)NC(=O)[C@H](Cc1c[nH]c2ccccc12)NC(=O)[C@H](CCC(N)=O)NC(=O)[C@@H]1CCCN1C(=O)[C@@H](NC(=O)[C@@H]1CCC(=O)N1)C(C)C)C(C)C)C(N)=O	x	n	x	n	x	x
N=C1c2ccccc2CN1c1ccc(N2CCOCC2)c(S(=O)(=O)Nc2ccc(Cl)cc2)c1	n	10µM	n	n	u	31.6µM
Cc1ccccc1C(=O)Nc1nc(-c2ccc(Br)cc2)ns1	x	x	n	x	u	n
COc1ccc(CCNC(=O)Cn2c(=O)cc(C(F)(F)F)c3c(C)nn(C)c32)cc1OC	x	x	n	x	n	n
O=C(O)c1ccc(-c2ccc(/C=N/Nc3ccc([N+](=O)[O-])cc3)o2)cc1	u	u	n[0.0958 µM]	n	n[0.0958 µM]	x
O=C(Nc1ccc(-c2csc(Nc3cccc(C(F)(F)F)c3)n2)cc1)c1cc([N+](=O)[O-])cc(C(F)(F)F)c1	n	n	3.5µM[quencher]	n	n	u
COC(=O)C(NS(=O)(=O)CCl)C(C)C (stereo unspecified)	x	n	x	n	x	x
O=C(NC(=S)Nc1cccc2cc(O)ccc12)c1ccco1	x	n	x	n	x	x
O=C1NC(=S)S/C1=C\c1ccc2ccccc2c1	x	n	x	n	x	x
CC(C)c1ncc([N+](=O)[O-])n1C	x	n	x	x	x	x
COc1cccc(NC(=O)Cn2c(=O)c3cccn3c3ccc(F)cc32)c1	x	x	n	x	n	n
CCCNC(=O)C1=CC(c2ccc3c(c2)OCO3)=NS(=O)(=O)N1C	x	x	n	x	n	n
CCOC(=O)N1CCc2c(sc(NCc3cc(OC)ccc3OC)c2C(=O)Nc2cc(OC)ccc2OC)C1	x	x	u	x	n	u
SMILES	KDM4E inh	Sfp inh	Tau fluor cs	FBPA coupling cs	Tau FP inhib	Tau ThT inhib
O=C(CCN1CCCCC1)Nn1c(=S)[nH]c2ccccc2c1=O	n	50µM	n	n	n	n
CN(C)c1ccc(NC(=O)c2sc(SCC(=O)Nc3ccc(Br)cc3)nc2N)cc1	n	n	n	n	n	u
FC(F)(F)c1cccc(NC(=S)N(CCCN2CCCC2)Cc2cccn2Cc2ccc(Cl)cc2)c1	n	56.2µM	u	n	n	u
CCOC(=O)CC1=CC(C)(CC(=O)OCC)C(C#N)(C#N)C(N)=C1C#N (stereo unspecified)	n	n	n	n	u	28.2µM
CC(C)CC(=O)Nc1ncc([N+](=O)[O-])s1	n	35µM	n	n	n	x
CCCCN(Cc1cc2cc(C)ccc2[nH]c1=O)C(=O)c1ccccn1	u	n	n	n	n	n
CC(=O)NN1C(=O)/C(=C/c2ccc(Br)o2)SC1=S	u	56µM	u	n	u	16µM
Cc1nnc(N/N=C/c2ccc(-c3ccccc3F)o2)n1N	u	44.7µM	u	n	n	12.6µM
